This note sets out measurements from article PMC10726135, “HNF4α isoforms regulate the circadian balance between carbohydrate and lipid metabolism in the liver”.

Whole data set: some 18,000 sequences, median “log2 normalized intensity” near 0.39, cut for the highest 2% near 6.6. Only a selection was taken, and the highest values are over-represented in it overall.

This test deals with T1, HNF4alpha2 (COS-7 nuclear extract) (Homo sapiens, UniProt P41235 1-474).
T1 sequence: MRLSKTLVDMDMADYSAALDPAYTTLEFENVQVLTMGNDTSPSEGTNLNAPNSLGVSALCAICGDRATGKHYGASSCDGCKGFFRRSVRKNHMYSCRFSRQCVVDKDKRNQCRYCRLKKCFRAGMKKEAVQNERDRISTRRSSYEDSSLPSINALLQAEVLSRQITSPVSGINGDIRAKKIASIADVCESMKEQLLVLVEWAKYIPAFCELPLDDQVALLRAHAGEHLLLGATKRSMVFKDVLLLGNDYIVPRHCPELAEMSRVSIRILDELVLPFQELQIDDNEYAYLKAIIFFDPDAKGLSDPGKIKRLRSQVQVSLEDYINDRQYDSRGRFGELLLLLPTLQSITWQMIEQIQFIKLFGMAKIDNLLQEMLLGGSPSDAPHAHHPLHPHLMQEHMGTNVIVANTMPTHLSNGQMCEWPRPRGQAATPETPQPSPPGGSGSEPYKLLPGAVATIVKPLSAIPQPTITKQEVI
Kind of test: protein-binding microarray; COS-7 nuclear extract on double-stranded Agilent 4x180k PBM; binding buffer, salt, pH and temperature not given in the material; high values mean tight binding. The settings on record: chain copies: 2; label: 3' end of strand 1 on the slide; dsDNA, one strand shown. A digest of the protocol: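 A custom Agilent SurePrint G3 4x180k array, spotted in quadruplicate with ~44,000 test sequences as ~60-nt oligonucleotides made double-stranded, was incubated with nuclear extracts. The extracts came from COS-7 cells transiently transfected by CaPO4 with a human HNF4α isoform expression vector. Bound HNF4α was imaged on an Agilent G2565CA scanner at 2-µm resolution, and the binding signal was taken as Agilent software's background-corrected, normalized gProcessedSignal.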
For the sequence “TACATTGAACTTTGAACACCTCTTCTTTCTGCCTAGGGAGATTAGAGTATCGGTCGA”, the binding signal amounted to 4.75 log2 normalized intensity.
On to “TCACCATATCCCTGAGAGGCCAGTTTGACCGCCTAGGGAGATTAGAGTATCGGTCGA”, for which the binding signal came out at 2.83 log2 normalized intensity.
With “CACTTCTGAAAAAAATATTGAACAAAGATTGCCTAGGGAGATTAGAGTATCGGTCGA”, the binding signal is -0.491 log2 normalized intensity.
“AATGGAAGAATCACAGTGTGGGGCAAATCTGCCTAGGGAGATTAGAGTATCGGTCGA”: the binding signal came out at -0.752 log2 normalized intensity.
On to “CTGGTTCTGCAAGGCAACTGACCTTTGGATGCCTAGGGAGATTAGAGTATCGGTCGA”, for which the binding signal was found to be 8.08 log2 normalized intensity.
“TAGGCCACCTGTGTCAACATGGACTTTGTTGCCTAGGGAGATTAGAGTATCGGTCGA”: the binding signal is 5.86 log2 normalized intensity.
For “ACACACAATAAGGACTTTGGACCGTCTTGTGCCTAGGGAGATTAGAGTATCGGTCGA”, the binding signal is 7.27 log2 normalized intensity.
As to “GCCTGCCCCTCTGACCTCTCCTCCTACCTTGCCTAGGGAGATTAGAGTATCGGTCGA”, the binding signal is 3.24 log2 normalized intensity.
As to “ATTCCTAAGTTCCAAAGGCCATCCACATTCGCCTAGGGAGATTAGAGTATCGGTCGA”, the binding signal was determined as 1.84 log2 normalized intensity.
For the sequence “GGCGCCGCTCTGAGTGACCTTTCACCCGCGGCCTAGGGAGATTAGAGTATCGGTCGA”, the binding signal came to 6.81 log2 normalized intensity.
Regarding “CCTGCATATCCTGACTGCTGACCTTTAAGCGCCTAGGGAGATTAGAGTATCGGTCGA”, the binding signal was found to be 4.85 log2 normalized intensity.
With “TCAGAGCAGGTGAACGACTTGACAAAGGTCGCCTAGGGAGATTAGAGTATCGGTCGA”, the binding signal was found to be 3.22 log2 normalized intensity.
With “TTTGGAATTGTGTCACTCCCCAGGAATGTGGCCTAGGGAGATTAGAGTATCGGTCGA”, the binding signal turned out to be 1.89 log2 normalized intensity.
For “ATGTGGTCAAAACTTTGTTTGAGTTCCAAAGCCTAGGGAGATTAGAGTATCGGTCGA”, the binding signal stood at 1.07 log2 normalized intensity.
For “AAGGTTGGTTTTTGGAGACAGGAGTAGTCAGCCTAGGGAGATTAGAGTATCGGTCGA”, the binding signal is 1.3 log2 normalized intensity.
For “CACAAAAAGGCTGTCACACTTGCCCTTTGCGCCTAGGGAGATTAGAGTATCGGTCGA”, the binding signal worked out at 4.82 log2 normalized intensity.
Regarding “GCCTTATTATCTGCTTTTATGACCTTTGACGCCTAGGGAGATTAGAGTATCGGTCGA”, the binding signal was found to be 7.34 log2 normalized intensity.
Regarding “GGCATTCTGACCTTTGTCTCCAGGCAAACTGCCTAGGGAGATTAGAGTATCGGTCGA”, the binding signal was 4.88 log2 normalized intensity.
As for “TGCTCCAGTAAAAGCTCTACCTGACCTCCCGCCTAGGGAGATTAGAGTATCGGTCGA”, the binding signal is 2.94 log2 normalized intensity.
Regarding “GGGCGTGTGTTAGACTTTGGACCTGGCCTGGCCTAGGGAGATTAGAGTATCGGTCGA”, the binding signal turned out to be 7.25 log2 normalized intensity.
The result for “CATCTTTGAGCTGGATGACCTTTGTCCTGGGCCTAGGGAGATTAGAGTATCGGTCGA” reads 8.57 log2 normalized intensity; that for “AATAGTGACCTCTGCTGGCCAGTGGAAAACGCCTAGGGAGATTAGAGTATCGGTCGA”, 1.08 log2 normalized intensity.
For “TGTCATCTAGACCTGGACTTGAAGCCAGACGCCTAGGGAGATTAGAGTATCGGTCGA”, the binding signal turned out to be -0.168 log2 normalized intensity.
On to “CCCTCAGCAACTGCAAGGCTGACCCGTGAAGCCTAGGGAGATTAGAGTATCGGTCGA”, for which the binding signal came out at 1.4 log2 normalized intensity.
Turning to “TCTTTTCTAAGACATAACACAGGTGACCTTGCCTAGGGAGATTAGAGTATCGGTCGA”, the binding signal was 4.03 log2 normalized intensity.
“AGTCCTGACCTTGGACTCTGCCCTTGGCCTGCCTAGGGAGATTAGAGTATCGGTCGA”: the binding signal was determined as 5.81 log2 normalized intensity.
The result for “ATTGGGTCCACACATTCCTAGACCTTTGACGCCTAGGGAGATTAGAGTATCGGTCGA” reads 3.26 log2 normalized intensity; that for “CAACTTTCTCCTCCAGGACCTTGCCCTTTAGCCTAGGGAGATTAGAGTATCGGTCGA”, 4.23 log2 normalized intensity; that for “CATCCTCATTGCCTCTGGGCTTTGATGGACGCCTAGGGAGATTAGAGTATCGGTCGA”, 1.64 log2 normalized intensity.
The result for “CAATCCCATGACCTTTGTACTAATGATTTGGCCTAGGGAGATTAGAGTATCGGTCGA” reads 5.84 log2 normalized intensity.
With “TCTGTATGTCTAAGGTTTCTCAGCCCCATCGCCTAGGGAGATTAGAGTATCGGTCGA”, the binding signal turned out to be 4.27 log2 normalized intensity.
For “AGGTACTAAGAGATTTGAATATGTACATGGGCCTAGGGAGATTAGAGTATCGGTCGA”, the binding signal came out at 1.38 log2 normalized intensity.
“TCCTGCCTTGGAGAAGTGAACTTTGCCCTCGCCTAGGGAGATTAGAGTATCGGTCGA”: the binding signal worked out at 10.2 log2 normalized intensity.
The result for “CTCCTCTCCAGCCCATCCTAAGCCCCAGGGGCCTAGGGAGATTAGAGTATCGGTCGA” reads 1.15 log2 normalized intensity; that for “TAGGTTATCTTTGGAGAATGCCTTTTGTGTGCCTAGGGAGATTAGAGTATCGGTCGA”, 2.15 log2 normalized intensity.
The result for “GTGAACTTTGCCCTCTCTTTCTGGAACCTAGCCTAGGGAGATTAGAGTATCGGTCGA” reads 5.08 log2 normalized intensity; that for “TACCTTTCCTGCATTAACATCAACATGGACGCCTAGGGAGATTAGAGTATCGGTCGA”, 2.1 log2 normalized intensity.
With “ATCTTGGGTTAGGCCTTTAGAGGATTTACTGCCTAGGGAGATTAGAGTATCGGTCGA”, the binding signal is -0.708 log2 normalized intensity.
On to “AGCAAAGGTCATCCTGGGCTACCGATATGAGCCTAGGGAGATTAGAGTATCGGTCGA”, for which the binding signal is 0.737 log2 normalized intensity.
The result for “GGCAGGGCCAGATAAAGCAGGTTGTACCTTGCCTAGGGAGATTAGAGTATCGGTCGA” reads 2.4 log2 normalized intensity.
“CTGCCAAAGTTCAGCCTTGGGGCCATTCCAGCCTAGGGAGATTAGAGTATCGGTCGA”: the binding signal is 0.325 log2 normalized intensity.
For the sequence “GGAGAGGATGGGGACAAAGGTCAAGAAAGCGCCTAGGGAGATTAGAGTATCGGTCGA”, the binding signal came to 5.86 log2 normalized intensity.
Turning to “GATGGGCCAGGCAGGACAGTTTTGTGTGTTGCCTAGGGAGATTAGAGTATCGGTCGA”, the binding signal stood at 1.11 log2 normalized intensity.
“CCTTTGCACCAGAGATAATATGCTTACTTAGCCTAGGGAGATTAGAGTATCGGTCGA”: the binding signal came to 0.0286 log2 normalized intensity.
